Source: PubChem BioAssay
Nrf2 block = inhibitors of Nrf2 signaling; A549 ARE-Fluc reporter, luciferase luminescence, 18-24 h; actives 2.1% (n = 360,000); Potency, µM (top dose mostly 46 µM), without a hit: at the highest dose activity change, negative = inhibition, usual class: inhibitors; also: % is scaled to controls: 0 for no effect and ±100 for the full control effect; nearly all actives have a fitted effect of over 60% in size
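Two sequential reads on A549 ARE_Fluc cells exposed to compound for 18-24 h: a CellTiter-Fluor fluorescence read for viability, then a luciferase luminescence read for Nrf2/ARE activity.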
A549 tox = kills or reduces viability of A549 cells in Nrf2 counter-screen; Potency, µM (doses to about 46 µM), without a hit: at the top dose activity change, negative = cytotoxicity, most hits filed as inhibitors; A549 ARE-Fluc cells, CellTiter-Fluor viability, 18-24 h; actives 0.16% (n = 390,000); also: % is scaled to controls: 0 for no effect and ±100 for the full control effect
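A549 ARE-Fluc cells in 5% FBS OPTI-MEM, 5000 cells/well, rested 2 h then exposed to compounds in concentration-response for 18-24 h at 37 °C. Viability by CellTiter-Fluor fluorescence (Ex 405/Em 525) after 30 min; luciferase luminescence (BugLite, 15 min, RT) read afterwards.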
Nrf2 activator = activates Nrf2 signaling. Potency, µM (titrated, usually from 46.1 µM), for the others: at the top dose activation, actives largely listed as activators. AREc32 ARE-luciferase reporter (MCF7-derived line), luminescence, 24 h. actives 0.31% (n = 410,000). AID 624171; also: % of control where 0% means no effect; nearly all actives have a fitted effect of over 65% in size
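Quantitative high-throughput format: AREc32 reporter cells, 1000 per well, received compound by pin transfer and were incubated 24 hr at 37 deg C, 5% CO2, before Steady-Glo luminescence detection.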
ELG1 DNA repair = ELG1-dependent DNA repair inhibition. HEK293T ELG1-luciferase reporter, luminescence, 16 h; DNA damage induced by 5-fluorouridine. Potency, µM (highest dose often 46.1 µM), for the others: top-dose activity change, negative = inhibition, usual class: inhibitors. actives 2.3% (n = 330,000). AID 504467; also: % is scaled to controls: 0 for no effect and ±100 for the full control effect; nearly all actives have a fitted effect of over 55% in size
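Cells (2,000 per well) received 5-fluorouridine plus test compound or DMSO and were incubated 16 hr at 37 °C, 5% CO2. Luciferase activity was read by luminescence 30 min after ONE-Glo addition; signal suppression marked inhibition of damage-induced ELG1 function.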
ELG1 FLuc counter = luciferase inhibition in cell-free luciferin readout for ELG1 hits | shares compounds with ELG1 DNA repair | cell-free firefly luciferase luminescence counter-screen, ViewLux | Potency, µM (doses to about 46.1 µM), inactives show at the highest dose activity change, negative = inhibition, usual class: inhibitors | actives 3% (n = 350); also: % is scaled to controls: 0 for no effect and ±100 for the full control effect
ELG1 Luc conf = human ELG1 repair inhibition, luciferase-tagged ELG1 confirmation; shares compounds with ELG1 DNA repair; HEK293T ELG1-luciferase levels, luminescence; cells co-treated with 5-fluorouridine; Potency, µM (titrated, usually from 46.1 µM), inactives show top-dose activity change, negative = inhibition, most hits filed as inhibitors; actives 68% (n = 670); also: % is scaled to controls: 0 for no effect and ±100 for the full control effect; nearly all actives have a fitted effect of over 55% in size
ELG1 MMS Luc = confirmation of human ELG1 repair inhibitors, MMS stimulated; shares compounds with ELG1 DNA repair; HEK293T luciferase-tagged ELG1 level, MMS stimulated; Potency, µM (doses to about 46.1 µM), for the others: at the highest dose activity change, negative = inhibition, actives largely listed as inhibitors; actives 53% (n = 670); AID 624249; also: % is scaled to controls: 0 for no effect and ±100 for the full control effect; nearly all actives have a fitted effect of over 60% in size
ELG1 5-FU = confirmation of ELG1 repair inhibitors: viability with 5FU; shares compounds with ELG1 DNA repair; cell viability with 5-FU, ELG1-dependent repair; Potency, µM (doses to about 46.1 µM), inactives show at the top dose activity change, negative = viability loss, most hits filed as cytotoxic; 670 tested, under 10 active; AID 624250;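 also: ELG1-luc HEK293T cells cotreated with 5-fluorouridine at 10 µM final; viability measured 16 h after compound addition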
ELG1 MMS viab = confirmation of ELG1 repair inhibitors: viability with MMS. shares compounds with ELG1 DNA repair. Cell viability with MMS, ELG1-dependent DNA repair. Potency, µM (doses to about 46.1 µM), for the others: at the top dose activity change, negative = viability loss, actives largely listed as cytotoxic. actives 33% (n = 670);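 also: ELG1-luc HEK293T cells co-treated with 10 µM MMS; viability read 16 h after compound addition; % is scaled to controls: 0 for no effect and ±100 for the full control effect; nearly all actives have a fitted effect of over 60% in size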
Cell viab unstim = counter-screen for ELG1 repair inhibitors: unstimulated cell viability; actives 8% (n = 900); cell viability counter-screen, unstimulated, luminescence; shares compounds with ELG1 DNA repair; Potency, µM (doses to about 45.9 µM), for inactives: top-dose activity change, negative = loss of viability, usual class: cytotoxic;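 also: compound exposure lasted 16 hours before reading; % is scaled to controls: 0 for no effect and ±100 for the full control effect; nearly all actives have a fitted effect of over 55% in size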
FLuc biochem = inhibits purified firefly luciferase, counter-screen for ELG1 hits; Potency, µM (doses to about 57.5 µM), inactives show at the top dose activity, negative = inhibition, most hits filed as inhibitors; actives 10% (n = 350); purified firefly luciferase, luminescence counter-screen; shares compounds with ELG1 DNA repair; also: % is scaled to controls: 0 for no effect and ±100 for the full control effect
* marks the source's active call; other numbers are inactive results; [ ] = remark or other dose. In the library only some 3.7% were active in any assay of this set; here they are far more common. Calls follow the shape of the dose curve; as a rule, active = well fitted curve in the direction sought with a large enough effect; inconclusive = small, poorly fitted or top-dose-only effect, or another doubt; inactive = no such curve, though single readings can be large; an effect the other way counts as inactive or inconclusive. Potency is read from the fitted curve at half-maximal effect.

How did O=c1[nH]c(=O)n(Cc2ccc(F)cc2)c(O)c1/C=N/Nc1ccccc1 do in these assays?
Nrf2 block: inconclusive; A549 tox: -4.3%; Nrf2 activator: 0.6%; ELG1 DNA repair: 1.83µM*; ELG1 Luc conf: 6.2%; ELG1 MMS Luc: 1.9%; ELG1 5-FU: -0.2%; ELG1 MMS viab: -3.0%; Cell viab unstim: inconclusive

Results for COC1C(O)C(C)O[C@@H](OC2CC[C@@]3(C)C4CC[C@]5(C)C(C6=CC(=O)OC6)CC[C@@]5(O)C4CC[C@@H]3C2)C1O (some centres not stated) ?
ELG1 FLuc counter: inconclusive; ELG1 Luc conf: 0.0997µM*; ELG1 MMS Luc: 0.0629µM*; ELG1 5-FU: inconclusive; ELG1 MMS viab: 0.141µM*; Cell viab unstim: 0.05µM*; FLuc biochem: -6.0%

What do the screens show for `Cc1cc(Br)cn2c(CC(=O)N3CCCCC3)c(-c3ccc(F)cc3)nc12`?
Nrf2 activator: 17.3%

How did CCOc1cccc(=NC2CCCCC2)c2c(C)n(C)c(C)c12 do in these assays?
Nrf2 block: 16.4µM*; A549 tox: inconclusive; Nrf2 activator: 7.2%; ELG1 DNA repair: 4.61µM*; ELG1 Luc conf: inconclusive; ELG1 MMS Luc: 7.91µM*; ELG1 5-FU: inconclusive; ELG1 MMS viab: 7.91µM*; Cell viab unstim: inconclusive

What do the screens show for `CC1C(OC(=O)CCC(=O)NC(C)(C)CO)O[C@H]2OC3(C)CC[C@H]4[C@H](C)CCC1C24OO3` (some centres not stated)?
Nrf2 block: inconclusive; A549 tox: -14.0%; Nrf2 activator: 5.0%; ELG1 DNA repair: 1.16µM*; ELG1 Luc conf: inconclusive; ELG1 MMS Luc: inconclusive; ELG1 5-FU: -4.6%; ELG1 MMS viab: inconclusive; Cell viab unstim: inconclusive

What do the screens show for `C=C(C)[C@@]12OC3(c4ccccc4)O[C@@H]1[C@@H]1[C@@H]4O[C@]4(CO)[C@@H](O)[C@]4(O)C(=O)C(C)=C[C@H]4[C@@]1(O3)[C@H](C)[C@H]2OC(=O)/C=C/C=C/c1ccccc1`?
ELG1 FLuc counter: 72.5%; Cell viab unstim: inconclusive; FLuc biochem: -0.5%

Results for C[C@@H]1O[C@H](O[C@H]2C[C@@H](O)[C@@]3(CO)[C@H]4[C@@H](O)C[C@]5(C)[C@@H](C6=CC(=O)OC6)CC[C@]5(O)[C@H]4CC[C@]3(O)C2)[C@@H](O)[C@H](O)[C@@H]1O ?
ELG1 FLuc counter: inconclusive; ELG1 Luc conf: 0.239µM*; ELG1 MMS Luc: 0.151µM*; ELG1 5-FU: inconclusive; ELG1 MMS viab: 0.378µM*; Cell viab unstim: 0.095µM*; FLuc biochem: 5.5%[35.2 µM]

What do the screens show for `CC(C)n1c(=O)c(C=Nc2ccc(S(N)(=O)=O)cc2)c(O)n(Cc2ccco2)c1=O`?
Nrf2 block: -12.5%; A549 tox: 0.2%; Nrf2 activator: 2.5%; ELG1 DNA repair: 1.6%

How did O=C(CCl)c1ccc(O)c(O)c1 do in these assays?
Cell viab unstim: -8.5%

What do the screens show for `CC1OC(O[C@@H]2C(O)CC(O[C@@H]3C(O)C[C@@H](OC4CC[C@]5(C)[C@H](CC[C@H]6[C@@H]5CC[C@]5(C)C(C7=CC(=O)OC7)C(O)C[C@@]65O)C4)OC3C)OC2C)CC(O)C1O` (some centres not stated)?
ELG1 Luc conf: 0.56µM*; ELG1 MMS Luc: 0.315µM*; ELG1 5-FU: inconclusive; ELG1 MMS viab: 0.499µM*; Cell viab unstim: 0.199µM*

How did COC1C(O)C(C)O[C@H](OC2CC[C@@]3(C=O)C4CC[C@]5(C)C(C6=CC(=O)OC6)CC[C@@]5(O)C4CC[C@@H]3C2)C1O (some centres not stated) do in these assays?
ELG1 FLuc counter: inconclusive; ELG1 Luc conf: 0.177µM*; ELG1 MMS Luc: 0.0706µM*; ELG1 5-FU: 0.25µM*; ELG1 MMS viab: 0.158µM*; Cell viab unstim: 0.0445µM*; FLuc biochem: inconclusive

How did COC(=O)C1=C(c2cccc(OCc3ccccc3)c2)C[C@@H]2CC[C@H]1N2C(=O)NCc1ccc(F)cc1 do in these assays?
Nrf2 block: inconclusive; A549 tox: -7.5%; Nrf2 activator: -0.5%; ELG1 DNA repair: -26.1%

What do the screens show for `C[C@@H](C1CC[C@@]2(O)C3=CC(=O)[C@@H]4C[C@@H](O)[C@@H](O)C[C@]4(C)[C@H]3CC[C@]12C)[C@H](O)CCC(C)(C)O` (some centres not stated)?
Nrf2 block: 18.7%; A549 tox: 5.8%

Results for CCc1ccc(NC(=O)CN2C(=O)C3(SCC(=O)N3c3ccc(F)c(F)c3)c3ccccc32)cc1 (configuration not stated) ?
Nrf2 block: inconclusive; A549 tox: -16.8%; Nrf2 activator: 5.0%

Results for CC[C@]1(C(=O)OC)[C@H]2C(=O)N(Cc3ccccc3)C(=O)[C@H]2[C@H]2CN=C(SCc3ccc(C(=O)OC)cc3)N21 ?
Nrf2 block: 16.7%; A549 tox: -1.4%; Nrf2 activator: 0.9%; ELG1 DNA repair: inconclusive

How did N#Cc1cc2c(nc1SCC(=O)Nc1ccc(F)c(Cl)c1)C1CCN2CC1 do in these assays?
Nrf2 block: 18.5%; A549 tox: -10.0%; Nrf2 activator: 0.6%

What do the screens show for `Cc1ccccc1-n1c(/C=C/c2ccc(O)cc2)nc2ccccc2c1=O`?
Nrf2 block: inconclusive; A549 tox: -18.9%; Nrf2 activator: -3.3%
